Reference: the antibiotic and cytotoxicity screens of Wong et al. (2023)
The campaign covered roughly 39,000 compounds. About 500 (1.3%) were called active. The entries come from a sample that favours actives as a whole.

These compounds were tested on S. aureus RN4220 (assay: growth inhibition call (relative growth <= 0.2)). Conditions: 50 µM.

Row | SMILES | growth inhibition call
1 | COc1ccc(S(=O)(=O)N(C)C[C@@H]2Oc3c(NC(=O)NC(C)C)cccc3C(=O)N([C@H](C)CO)C[C@H]2C)cc1 | inactive
2 | C[C@H]1CN([C@@H](C)CO)S(=O)(=O)c2ccc(C#CCN(C)C)cc2O[C@H]1CN(C)Cc1cccnc1 | inactive
3 | CCOc1cc(OCC)cc(C(=O)N[C@@H](Cc2ccc(-n3cc(CCC(=O)NO)nn3)cc2)C(=O)OC)c1 | inactive
4 | COC(=O)C1=CC(CCCO)=C[C@@H](c2cccs2)N(Cc2cccc(OC(F)(F)F)c2)C=C1C(=O)OC | active
5 | C=CCc1ccc(O)c(OC)c1 | active
6 | Cc1ccc(S(=O)(=O)Nc2ccc3c(c2)C(=O)N([C@H](C)CO)C[C@@H](C)[C@@H](CN(C)C(=O)CCC(F)(F)F)OCCCC[C@H](C)O3)cc1 | inactive
7 | C[C@H]1CN([C@@H](C)CO)C(=O)c2cccc(NC(=O)Nc3cccc4ccccc34)c2O[C@@H]1CN(C)C(=O)Nc1cccc2ccccc12 | inactive
8 | O=P(O)(O)C(Sc1ccc(Cl)cc1)P(=O)(O)O | inactive
9 | C[C@@H]1CN([C@@H](C)CO)C(=O)CCCn2nncc2CO[C@H]1CN(C)C(=O)Nc1ccc(C(F)(F)F)cc1 | inactive
10 | COCCOC(=O)N1C(=O)[C@@]2(c3cc(C#CCC(C(=O)OC)C(=O)OC)ccc31)[C@H](C(=O)N1CCCCCCC1)[C@H]1C(=O)O[C@H](c3ccccc3)[C@H](c3ccccc3)N1[C@@H]2c1ccc(OCCO)cc1 | inactive
11 | O=C1C=CC(=O)N1 | active
12 | COc1ccc2c3c([nH]c2c1)[C@@H](CO)N(C[C@]13CCN(CC1)CC1CCCCC1)C(=O)Nc1cccc(c1)F | active
13 | CCCCCCc1nc(-c2cc(C)c(OC)c(C)c2)cc2c1[Si](C(C)C)(C(C)C)O[C@H]2c1ccccc1 | inactive
14 | CO[C@H](CN(C)C(=O)Nc1ccc(C(F)(F)F)cc1)[C@@H](C)CN(Cc1ccccc1Cl)[C@H](C)CO | inactive
15 | COc1ccc2c(c(Br)c(C(=O)O)n2CCCOc2cccc3ccccc23)c1-c1ccccc1C | active
16 | COCCNC(=O)C[C@H]1CC[C@H]2[C@@H](COC[C@@H](O)CN2S(=O)(=O)c2ccccc2C)O1 | inactive
17 | O=C(C[C@@H]1C=C[C@@H](NC(=O)Nc2ccc3c(c2)OCO3)[C@H](CO)O1)NCCCN1CCOCC1 | inactive
18 | C[C@H](CO)N1C[C@H](C)[C@@H](CN(C)Cc2ccc(C(F)(F)F)cc2)Oc2ccc(NS(C)(=O)=O)cc2C1=O | inactive
19 | C[N+](C)(CCOc1ccccc1)Cc1ccccc1.O=C([O-])c1cc2ccccc2cc1O | inactive
20 | CN1CCN(C(=O)C[C@H]2CC[C@@H]3[C@H](COc4ccc(NC(=O)c5cscn5)cc4C(=O)N3C)O2)CC1 | inactive
21 | COC(=O)N/N=C/c1c[n+]([O-])c2ccccc2[n+]1[O-] | inactive
22 | C[C@@H]1CN([C@@H](C)CO)C(=O)c2cc(-c3cccc(C(=O)N(C)C)c3)cnc2O[C@H]1CN(C)S(=O)(=O)c1ccc(F)cc1 | inactive
23 | C[C@H]1CN([C@@H](C)CO)C(=O)c2cccc(NC(=O)Nc3ccc(C(F)(F)F)cc3)c2O[C@@H]1CN(C)C(=O)Nc1ccc(C(F)(F)F)cc1 | inactive
24 | CN(C)CC#Cc1ccc([C@H]2[C@@H](CO)N3CCCCN(C(=O)CN(C)C)C[C@@H]23)cc1 | inactive

Row | SMILES | growth inhibition call
25 | CN1C(=O)c2cc(NC(=O)c3cccs3)ccc2OC[C@@H]2O[C@@H](CC(=O)NCCN3CCCCC3)CC[C@@H]21 | inactive
26 | C[C@@H]1CCCCO[C@@H](CN(C)S(=O)(=O)c2ccc(Cl)cc2)[C@H](C)CN([C@H](C)CO)C(=O)c2cc(NS(=O)(=O)c3ccccc3)ccc2O1 | inactive
27 | CN1C(=O)c2cc(NC(=O)Nc3ccccc3F)ccc2OC[C@H]2O[C@@H](CC(=O)NCc3ccc(-c4ccccc4)cc3)CC[C@H]21 | inactive
28 | CC(=O)OCC1=C(C(=O)O)N2C(=O)[C@@H](NC(=O)CSc3ccncc3)[C@H]2SC1 | active
29 | C=CC[C@@H](CC(=O)NCCO)C(=O)NCCOC(=O)[C@H](CC=C)NC(=O)OCC1c2ccccc2-c2ccccc21 | inactive
30 | CC1=C(C(=O)O)N2C(=O)[C@H](NC(=O)[C@@H](N)c3ccccc3)[C@H]2SC1 | inactive
31 | CON=C(C(=O)NC1C(=O)N2C(C(=O)[O-])=C(CSc3nc(=O)c([O-])nn3C)CSC12)c1csc(N)n1.O.O.O.[Na+].[Na+] (stereo not given) | inactive
32 | O=C(C[C@@H]1CC[C@H]2[C@@H](COC[C@H](O)CN2C(=O)Nc2cccc(Cl)c2)O1)NCc1ccccc1F | active
33 | O=C(C[C@H]1C[C@@H]2c3cc(NC(=O)NC4CCCC4)ccc3O[C@@H]2[C@H](CO)O1)NCCN1CCCCC1 | inactive
34 | CC1(C)S[C@H]2[C@@H](NC(=O)[C@@H](NC(=O)N3CCN(S(C)(=O)=O)C3=O)c3ccccc3)C(=O)N2[C@@H]1C(=O)O | active
35 | COc1cc(O)cc(OC)c1OC | inactive
36 | O=C(C[C@@H]1CC[C@@H]2[C@H](COC[C@@H](O)CN2C(=O)Nc2cc(Cl)cc(Cl)c2)O1)N1CCOCC1 | active
37 | O=C(N[C@H](c1ccc(F)cc1)c1ccc2ccccc2n1)C1CCN(Cc2ccc3ccccc3n2)CC1 | inactive
38 | Cc1ccc(S(=O)(=O)N(C)C[C@H]2OCCCC[C@H](C)Oc3ccc(NC(=O)NC4CCCCC4)cc3C(=O)N([C@H](C)CO)C[C@@H]2C)cc1 | inactive
39 | C[C@H](CO)N1C[C@H](C)[C@@H](CN(C)Cc2ccc(-c3ccccc3)cc2)Oc2c(NS(=O)(=O)c3ccc(F)cc3)cccc2C1=O | inactive
40 | C[C@H](CO)N1C[C@H](C)[C@H](CN(C)Cc2ccc(Cl)c(Cl)c2)Oc2ccc(NC(=O)Cn3cnnn3)cc2CC1=O | inactive
41 | OCc1cn(-c2ccccc2)nn1 | inactive
42 | COc1ccc(S(=O)(=O)N(C)C[C@@H]2OCc3cnnn3CCCC(=O)N([C@@H](C)CO)C[C@H]2C)cc1 | inactive
43 | O=C(C[C@@H]1CC[C@H]2[C@@H](COC[C@@H](O)CN2C(=O)Nc2ccc(Cl)c(Cl)c2)O1)NCc1ccc(Cl)c(Cl)c1 | inactive
44 | CC(C)(C)[S@@+]([O-])N1Cc2cc(C(=O)NCc3ccc4c(c3)OCO4)nc(-c3ccc(-c4ccc(C#N)cc4)cc3)c2[C@H]1CCO | inactive
45 | COC1C(OC(N)=O)C(O)C(Oc2ccc3c([O-])c(NC(=O)c4ccc(O)c(CC=C(C)C)c4)c(=O)oc3c2C)OC1(C)C.[Na+] (stereo not given) | active
46 | COc1cccnc1N | inactive
47 | C[C@@H]1CN([C@H](C)CO)C(=O)c2cc(C#CCN(C)C)cnc2O[C@@H]1CN(C)S(=O)(=O)c1cn(C)cn1 | inactive
48 | CN(C)c1cc(NC(=O)CNC(C)(C)C)c(O)c2c1CC1CC3C(N(C)C)C(O)=C(C(N)=O)C(=O)C3(O)C(O)=C1C2=O (stereo not given) | inactive

Row | SMILES | growth inhibition call
49 | C[C@@H]1CN([C@H](C)CO)C(=O)CCCn2cc(nn2)CO[C@H]1CN(C)C(=O)Nc1ccc(C(F)(F)F)cc1 | active
50 | [N-]=[N+]=NCCOCCNC(=O)CCCOc1ccc(CS(=O)c2nnc(-c3ccc(F)cc3)o2)nc1 (stereo not given) | active
51 | CN(C)C1C(O)=C(C(N)=O)C(=O)C2(O)C(O)=C3C(=O)c4c(O)cccc4C(C)(O)C3CC12.Cl (stereo not given) | inactive
52 | CC1(C)SC2C(NC(=O)Cc3ccccc3)C(=O)N2C1C(=O)[O-].[K+] (stereo not given) | active
53 | CC(C)NC(=O)Nc1ccc2c(c1)C(=O)N([C@H](C)CO)C[C@@H](C)[C@H](CN(C)C(=O)C1CCCCC1)OCCCC[C@H](C)O2 | inactive
54 | O=C(C[C@@H]1CC[C@H]2[C@@H](COC[C@@H](O)CN2C(=O)Nc2cccc(Cl)c2)O1)NCc1ccccc1F | inactive
55 | CCCNC(=O)c1cc2c(c(-c3cccc(-c4cccc(F)c4)c3)n1)[C@@H](CCO)N([S@](=O)C(C)(C)C)C2 | inactive
56 | C[C@@H]1CN([C@@H](C)CO)S(=O)(=O)c2ccc(C#CCN(C)C)cc2O[C@H]1CN(C)Cc1cccnc1 | inactive
57 | O=C(C[C@H]1CC[C@H]2[C@@H](COC[C@H](O)CN2C(=O)Nc2ccc(Cl)c(Cl)c2)O1)NCc1ccncc1 | inactive
58 | COC1(NC(=O)C2SC(=C(C(N)=O)C(=O)O)S2)C(=O)N2C(C(=O)O)=C(CSc3nnnn3C)CSC21 (stereo not given) | active
59 | C[C@H](CO)N1C[C@H](C)[C@@H](CN(C)S(=O)(=O)c2cn(C)cn2)OCCCC[C@H](C)Oc2ccc(NS(=O)(=O)c3cn(C)cn3)cc2C1=O | inactive
60 | C[C@H](CO)N1C[C@H](C)[C@@H](CN(C)Cc2ccc(Cl)c(Cl)c2)Oc2ccc(NC(=O)Nc3cccc4ccccc34)cc2C1=O | inactive
61 | O=C(CCCCCCC(=O)Nc1ccccc1O)N/N=C/[C@H](O)[C@@H](O)[C@@H](O)[C@H](O)C(=O)O | inactive
62 | O=C(C[C@@H]1CC[C@H]2[C@@H](COC[C@H](O)CN2C(=O)Nc2ccc(C(F)(F)F)cc2)O1)NCCc1ccncc1 | active
63 | Cn1cnc(CCNC(=O)C[C@H]2CC[C@@H]3[C@H](COC[C@@H](O)CN3C(=O)Nc3ccc(Cl)cc3)O2)c1 | inactive
64 | C[C@@H]1CN([C@H](C)CO)C(=O)c2cc(NS(=O)(=O)c3cn(C)cn3)ccc2O[C@@H](C)CCCCO[C@@H]1CN(C)CC1CC1 | inactive
65 | C[C@H](CO)N1C[C@H](C)[C@H](CN(C)Cc2ccc(C(=O)Nc3ccccc3N)cc2)Oc2c(NC(=O)NC3CCCCC3)cccc2C1=O | inactive
66 | Cn1c(=O)c2c(ncn2CC(=O)N2CCN(c3ccccc3F)CC2)n(C)c1=O | inactive
67 | C[C@H]1CN([C@@H](C)CO)C(=O)c2c(c3ccccc3n2C)-c2ccccc2CO[C@H]1CN(C)C(=O)Nc1cccc(F)c1 | inactive
68 | COc1ccc(S(=O)(=O)Nc2ccc3c(c2)C(=O)N([C@H](C)CO)C[C@@H](C)[C@@H](CN(C)Cc2ccccc2)OCCCC[C@@H](C)O3)cc1 | inactive
69 | CN(C)C1CCN(C(=O)c2cnc(-c3noc4cc(-c5ccccc5C(F)(F)F)ccc34)s2)CC1 | active
70 | O=C(CN1CCOCC1)N/N=C/c1ccc([N+](=O)[O-])o1 | active
